Test results published in PubChem BioAssay AID1159580 (chemical genetic matrix, 2015).
Several values for one entry are separate records, joined by “and”; a condition that tells them apart may be missing. Equal values may be shown once. The campaign covered roughly 5,500 compounds. About 2,000 (36%) were called active. About 18% were inconclusive and are not listed. No stated cut-off is given here; in the data, active means normalized growth mostly below about 0.91 (no sharp cut-off); inconclusive means no clear call, values can overlap the other calls; inactive means mostly above about 0.92. This is one part of the list.

Assay: chemical genetic growth profiling, strain panel (AID 1159580);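 further: tested at 20 µM; growth read once vehicle control cultures reached saturation at 30 °C; 1 = growth at the plate median or of vehicle wells; lower values mean less growth of the strain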
Settings: growth OD

Measured: normalized growth

COC(=O)C1=C(C)NC(C)=C(C(=O)OCCN(C)Cc2ccccc2)C1c1cccc([N+](=O)[O-])c1 (stereo unspecified)
inactive: S. cerevisiae deletion strains, locus YJR075W, strain HOC1, active compounds read low 0.973 and 0.963 | S. cerevisiae deletion strains, locus YKL009W, strain mrt4, active compounds read low 0.97 | S. cerevisiae deletion strains, locus YKL068W, active compounds read low 0.994 | S. cerevisiae deletion strains, locus YKL085W, strain MDH1 (second series), active compounds read low 0.993 | S. cerevisiae deletion strains, locus YKL085W, strain MDH1, active compounds read low 0.993 | S. cerevisiae deletion strains, locus YKL160W, strain elf1, active compounds read low 0.963 | S. cerevisiae deletion strains, locus YKL190W, strain CNB1, active compounds read low 0.99 | S. cerevisiae deletion strains, locus YKR001C, strain vps1, active compounds read low 1.01 | S. cerevisiae deletion strains, locus YKR026C, strain gcn3, active compounds read low 0.97 | S. cerevisiae deletion strains, locus YKR091W, strain srl3, active compounds read low 0.993 | S. cerevisiae deletion strains, locus YLL001W, strain dnm1, active compounds read low 0.98 | S. cerevisiae deletion strains, locus YLL026W, active compounds read low 0.998 | S. cerevisiae deletion strains, locus YLL041C, strain sdh2, active compounds read low 0.968 | S. cerevisiae deletion strains, locus YLR027C, strain aat2, active compounds read low 0.988 | S. cerevisiae deletion strains, locus YLR039C, strain RIC1, active compounds read low 0.999 | S. cerevisiae deletion strains, locus YLR058C, strain SHM2, active compounds read low 0.963 | S. cerevisiae deletion strains, locus YLR102C, strain apc9, active compounds read low 0.987 | S. cerevisiae deletion strains, locus YLR113W, strain HOG1, active compounds read low 0.93 | S. cerevisiae deletion strains, locus YLR221C, strain rsa3, active compounds read low 0.982 | S. cerevisiae deletion strains, locus YLR258W, strain gsy2, active compounds read low 0.973 | S. cerevisiae deletion strains, locus YLR262C, strain YPT6 (second series), active compounds read low 0.952 | S. cerevisiae deletion strains, locus YLR262C, strain YPT6, active compounds read low 0.947 | S. cerevisiae deletion strains, locus YLR268W, strain sec22, active compounds read low 1 | S. cerevisiae deletion strains, locus YLR320W, strain mms22, active compounds read low 0.986 | S. cerevisiae deletion strains, locus YLR330W, strain CHS5, active compounds read low 0.993 | S. cerevisiae deletion strains, locus YLR342W, strain FKS1 (second series), active compounds read low 0.957 | S. cerevisiae deletion strains, locus YLR342W, strain FKS1, active compounds read low 0.996 | S. cerevisiae deletion strains, locus YLR357W, strain rsc2, active compounds read low 0.965 | S. cerevisiae deletion strains, locus YLR370C, strain arc18, active compounds read low 0.984 | S. cerevisiae deletion strains, locus YLR371W, strain rom2, active compounds read low 0.967 | S. cerevisiae deletion strains, locus YLR384C, strain iki3, active compounds read low 0.98 | S. cerevisiae deletion strains, locus YLR418C, strain cdc73, active compounds read low 0.96 | S. cerevisiae deletion strains, locus YML016C, strain PPZ1, active compounds read low 0.99 | S. cerevisiae deletion strains, locus YML032C, strain rad52, active compounds read low 0.961 | S. cerevisiae deletion strains, locus YML120C, strain ndi1, active compounds read low 1.02 | S. cerevisiae deletion strains, locus YML124C, strain tub3, active compounds read low 0.992 | S. cerevisiae deletion strains, locus YMR058W, strain fet3, active compounds read low 0.993 | S. cerevisiae deletion strains, locus YMR078C, strain ctf18, active compounds read low 0.977 | S. cerevisiae deletion strains, locus YMR125W, strain sto1, active compounds read low 0.978 | S. cerevisiae deletion strains, locus YMR129W, active compounds read low 1 | S. cerevisiae deletion strains, locus YMR205C, strain PFK2, active compounds read low 0.986 | S. cerevisiae deletion strains, locus YMR223W, strain ubp8, active compounds read low 0.978 | S. cerevisiae deletion strains, locus YMR231W, strain pep5, active compounds read low 0.998 | S. cerevisiae deletion strains, locus YMR263W, strain SAP30, active compounds read low 0.988 | S. cerevisiae deletion strains, locus YMR307W, strain GAS1, active compounds read low 0.744 | S. cerevisiae deletion strains, locus YNL067W, strain RPL9B, active compounds read low 0.999 | S. cerevisiae deletion strains, locus YNL071W, strain lat1, active compounds read low 0.97 | S. cerevisiae deletion strains, locus YNL128W, strain TEP1, active compounds read low 0.987 and 1.05 | S. cerevisiae deletion strains, locus YNL153C, strain GIM3, active compounds read low 0.98 | S. cerevisiae deletion strains, locus YNL175C, strain NOP13, active compounds read low 1 | S. cerevisiae deletion strains, locus YNL183C, strain NPR1, active compounds read low 0.923 | S. cerevisiae deletion strains, locus YNL197C, strain WHI3, active compounds read low 1.02 | S. cerevisiae deletion strains, locus YNL209W, strain ssb2, active compounds read low 0.978 | S. cerevisiae deletion strains, locus YNL224C, strain SQS1, active compounds read low 0.993 | S. cerevisiae deletion strains, locus YNL233W, strain BNI4, active compounds read low 0.981 | S. cerevisiae deletion strains, locus YNL248C, strain rpa49, active compounds read low 0.968 | S. cerevisiae deletion strains, locus YNL250W, strain rad50, active compounds read low 0.981 | S. cerevisiae deletion strains, locus YNL271C, strain bni1, active compounds read low 1 | S. cerevisiae deletion strains, locus YNL298W, strain CLA4, active compounds read low 0.996 | S. cerevisiae deletion strains, locus YNL307C, strain MCK1, active compounds read low 0.968 | S. cerevisiae deletion strains, locus YNL322C, strain KRE1 (second series), active compounds read low 0.996 | S. cerevisiae deletion strains, locus YNL322C, strain KRE1, active compounds read low 0.995 | S. cerevisiae deletion strains, locus YNR049C, strain mso1, active compounds read low 0.974 | S. cerevisiae deletion strains, locus YNR052C, strain pop2, active compounds read low 0.999 | S. cerevisiae deletion strains, locus YOL006C, strain TOP1, active compounds read low 1.01 | S. cerevisiae deletion strains, locus YOL012C, strain htz1 0.795 | S. cerevisiae deletion strains, locus YOL147C, strain pex11, active compounds read low 0.99 | S. cerevisiae deletion strains, locus YOR001W, strain rrp6, active compounds read low 0.994 | S. cerevisiae deletion strains, locus YOR061W, strain CKA2, active compounds read low 0.964 | S. cerevisiae deletion strains, locus YOR069W, strain VPS5, active compounds read low 1.01 | S. cerevisiae deletion strains, locus YOR070C, strain gyp1, active compounds read low 0.979 | S. cerevisiae deletion strains, locus YOR080W, strain dia2, active compounds read low 0.979 | S. cerevisiae deletion strains, locus YOR083W, strain WHI5 (second series), active compounds read low 1.01 | S. cerevisiae deletion strains, locus YOR083W, strain WHI5, active compounds read low 1 | S. cerevisiae deletion strains, locus YOR106W, strain vam3, active compounds read low 0.971 | S. cerevisiae deletion strains, locus YOR136W, strain idh2, active compounds read low 0.984 | S. cerevisiae deletion strains, locus YOR144C, strain elg1, active compounds read low 0.999 | S. cerevisiae deletion strains, locus YOR184W, strain ser1, active compounds read low 0.956 | S. cerevisiae deletion strains, locus YOR231W, strain MKK1, active compounds read low 0.969 | S. cerevisiae deletion strains, locus YOR265W, strain rbl2, active compounds read low 0.999 | S. cerevisiae deletion strains, locus YOR270C, strain vph1, active compounds read low 0.939 | S. cerevisiae deletion strains, locus YOR290C, strain snf2, active compounds read low 0.975 | S. cerevisiae deletion strains, locus YOR316C, strain cot1, active compounds read low 0.98 | S. cerevisiae deletion strains, locus YPL051W, strain arl3, active compounds read low 0.979 | S. cerevisiae deletion strains, locus YPL055C, strain LGE1, active compounds read low 0.951 and 0.966 | S. cerevisiae deletion strains, locus YPL078C, strain atp4, active compounds read low 0.995 | S. cerevisiae deletion strains, locus YPL106C, strain sse1, active compounds read low 0.887 | S. cerevisiae deletion strains, locus YPL240C, strain hsp82, active compounds read low 0.985 | S. cerevisiae deletion strains, locus YPL241C, strain CIN2, active compounds read low 0.991 and 0.972 | S. cerevisiae deletion strains, locus YPL256C, strain CLN2, active compounds read low 0.957 | S. cerevisiae deletion strains, locus YPR119W, strain clb2, active compounds read low 0.984 | S. cerevisiae deletion strains, locus YPR141C, strain kar3, active compounds read low 0.982 | S. cerevisiae deletion strains, locus YPR163C, strain tif3, active compounds read low 0.996 | S. cerevisiae deletion strains, locus YPR167C, strain met16, active compounds read low 0.988 | S. cerevisiae deletion strains, strain wtn01, active compounds read low 0.981 | S. cerevisiae strains, strain wild type, active compounds read low 0.998
